According to PubChem BioAssay (NCATS):
Records with an inconclusive call do not appear. Calls of active or inactive are those of the source. Calls come from the whole dose curve; as a rule, active = well fitted inhibition curve with a large enough effect; inconclusive = small, poorly fitted or top-dose-only effect; inactive = flat fitted curve, though single readings scatter.

biological target: Calcium and integrin-binding protein 1 (Homo sapiens) (UniProt Q99828); experiment: Primary qHTS for Identification of Calcium Integrin Binding Protein 1 (CIB1) Competitor (AID 1508620); details: CIB1-GST / FITC-alphaIIb peptide fluorescence polarization; series mostly up to 114 µM; activity change, negative = inhibition: at the top concentration;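 note: GST tagged CIB1 binding a fluorescein labelled alphaIIb integrin peptide tracer; top concentration of the series differs between compounds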
In short: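 Fluorescence polarization competition: CIB1-GST (1 uM final) preincubated with compound 15 min at room temperature, then FITC-labeled alphaIIb peptide (100 nM final) added for another 15 min. Polarization read at Ex 480/Em 540.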
% is set by controls: 0 for no effect and ±100 for the full control effect.

Calcium and integrin-binding protein 1 (Homo sapiens), sequence (Q99828 whole entry, looked up): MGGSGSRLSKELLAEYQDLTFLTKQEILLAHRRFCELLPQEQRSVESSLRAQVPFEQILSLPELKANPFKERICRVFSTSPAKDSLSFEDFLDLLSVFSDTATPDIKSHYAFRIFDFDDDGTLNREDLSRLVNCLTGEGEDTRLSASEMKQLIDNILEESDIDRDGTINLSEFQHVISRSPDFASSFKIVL

| Structure (SMILES) | activity change, negative = inhibition | Potency |
| --- | --- | --- |
| COc1ccc(-c2nc3ccccc3c(=O)n2Cc2ccc(CNC(=O)CO)cc2)cc1COc1ccc(NC(C)=O)cc1 | -8.89% (inactive) |  |
| Cc1ccc(OCCn2c(CCNC(=O)Cc3ccc(F)cc3F)nc3ccccc32)cc1 | 17.2% (inactive) |  |
| O=C(Nc1cccc2c1cnn2-c1ccc(F)cc1)c1ccccn1 | 4.34% (inactive) |  |
| O=[S+]([O-])(Nc1ccccc1F)c1cccc(NC/C=C/c2ccccc2)c1 | 2.54% (inactive) |  |
| CCCN(Cc1cccs1)c1ncnc2ccc(-c3ccc4c(c3)OCO4)cc12 | 9.67% (inactive) |  |
| Cc1ccc(-c2ccc(=O)n(CC(=O)N(C)[C@@H](C)c3ccccc3)n2)cc1 | -4.83% (inactive) |  |
| Cc1cccc2oc(NC3=NC(c4[nH]ncc4Cl)C4=C(CCCC4=O)N3)nc12 (configuration not stated) |  | inactive |
| CC(Nc1nc(-c2ccccc2C(F)(F)F)nc2ccccc12)c1ccc(-c2cccc(C(F)(F)F)c2)cc1 (configuration not stated) | 4.58% (inactive) |  |
| Nc1cc(-c2nc(Nc3ccc(F)c(F)c3)c3ccccc3n2)ccn1 | 5.26% (inactive) |  |
| Cc1ccc(OCCn2c(CCNC(=O)c3cccc(N)c3)nc3ccccc32)cc1 | -2% (inactive) |  |
| O=c1c2ccccc2nc2sc(Nc3ccc(F)cc3)nn12 | 11.4% (inactive) |  |
| CCNC(=O)C1CCN(C(=O)C(C)(C)NC(=O)Nc2ccccc2Cl)CC1 | -2.15% (inactive) |  |
| Fc1cccc(-c2ccc(Nc3nc(-c4ccncc4)nc4ccccc34)cc2F)c1 | 2.21% (inactive) |  |
| O=C1c2ccccc2NC(c2ccc(Br)o2)N1O (configuration not stated) | -8.79% (inactive) |  |
| Cc1nnc(-c2cnn(C)c2N)n1CCc1cccs1 | -7.12% (inactive) |  |
| COc1ccc(-c2nnc3n2N=C(c2ccccc2OC)CS3)c(OC)c1 | -0.164% (inactive) |  |
| N#Cc1ccc(NC(=O)Nc2nnc(-c3ccncc3)s2)cc1 | 4.09% (inactive) |  |
